{"source": "PubChem BioAssay AID1259374", "about": "(The Scripps Research Institute Molecular Screening Center, 2018)", "note": "The campaign covered roughly 650,000 compounds. About 5,900 (0.91%) were called active. The full list was thinned out, with actives kept by preference. Unmarked numbers belong to inactive results. Cut-off read from the data, not from the text of the source: active = inhibition above about 50%; inactive = the rest.", "data": [{"target": "Microphthalmia-associated transcription factor (Homo sapiens) (UniProt O75030)", "sequence (O75030 whole entry, looked up)": "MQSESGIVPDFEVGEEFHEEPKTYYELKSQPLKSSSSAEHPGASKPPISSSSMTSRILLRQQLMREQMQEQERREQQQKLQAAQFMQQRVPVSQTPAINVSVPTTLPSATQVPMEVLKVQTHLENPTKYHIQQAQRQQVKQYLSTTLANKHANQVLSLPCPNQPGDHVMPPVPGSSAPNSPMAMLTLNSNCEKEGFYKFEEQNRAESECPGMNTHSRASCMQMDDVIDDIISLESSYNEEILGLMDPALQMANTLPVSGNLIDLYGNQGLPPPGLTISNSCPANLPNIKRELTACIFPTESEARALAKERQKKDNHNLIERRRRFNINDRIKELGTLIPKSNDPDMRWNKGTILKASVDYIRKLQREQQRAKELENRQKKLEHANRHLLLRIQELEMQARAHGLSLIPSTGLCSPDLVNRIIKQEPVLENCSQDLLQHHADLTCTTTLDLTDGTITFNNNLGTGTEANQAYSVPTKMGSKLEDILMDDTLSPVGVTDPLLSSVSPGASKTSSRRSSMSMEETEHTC", "test": "MITF inhibitors, primary screen, biochemical, AlphaScreen, human (AID 1259374);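 note: 0% = vehicle wells with protein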", "conditions": "AlphaScreen MITF homodimerization, bead proximity signal; at 2.6 µM; hits give high values", "values": [{"compound": "COCCCNC(=O)Nc1ccc([N+](=O)[O-])cc1", "inhibition": "6.26%"}, {"compound": "CCCCN1C(=O)c2cccc3c(C(C)=O)ccc(c23)C1=O", "inhibition": "7.62%"}, {"compound": "CCOc1ccccc1N(CC(=O)NC(C)(C)CC)C(=O)CCC(=O)Nc1nccs1", "inhibition": "-1.1%"}, {"compound": "COc1ccc(-c2nc(C(=O)NC3CCN(Cc4ccccc4)CC3)cs2)cc1", "inhibition": "9.55%"}, {"compound": "CN1CCN(CCOCCOc2ccccc2Cl)CC1", "inhibition": "53.8% (active)"}, {"compound": "COc1cc([N+](=O)[O-])cc([N+](=O)[O-])c1NC(=O)N1CCOCC1", "inhibition": "11.6%"}, {"compound": "O=C1Nc2c(Cl)cc(Cl)cc2/C1=N\\N=C\\c1ccc(O)c(O)c1O", "inhibition": "80.2% (active)"}, {"compound": "COC(=O)C(C)CN1CCN(Cc2ccc3c(c2)OCO3)CC1", "note": "(centres undefined)", "inhibition": "78.9% (active)"}, {"compound": "C=CCNC(=O)c1sc(=S)n(CC)c1N", "inhibition": "60.2% (active)"}, {"compound": "COc1ccc(OC)c(CN2CCN(C3CCCCCC3)CC2)c1", "inhibition": "49.2%"}, {"compound": "COc1cc(C=O)ccc1OCCCN1CCCCC1", "inhibition": "34.3%"}, {"compound": "O=C(OCC(=O)N1CCN(C(=O)c2ccco2)CC1)c1ccc(O)cc1", "inhibition": "-0.03%"}, {"compound": "COc1cc2nc(-c3cccc(C(C)=O)c3)nc(N)c2cc1OC", "inhibition": "60.9% (active)"}, {"compound": "O=C(Nc1cc(Cl)ccc1Cl)c1cc(C2CC2)on1", "inhibition": "-4.67%"}, {"compound": "O=C(N/N=C/c1ccccc1Cl)C(=O)N/N=C/c1ccccc1Cl", "inhibition": "17.2%"}, {"compound": "COc1ccc(C(=O)Nc2nc(C)c(C)s2)c(OC)c1", "inhibition": "20.7%"}, {"compound": "O=C(Cc1cccc(Cl)c1)NCc1ccccc1", "inhibition": "-1.38%"}, {"compound": "CCc1cccc(OCCOCCn2ccnc2)c1", "inhibition": "65.1% (active)"}, {"compound": "O=C(Nc1ccc(-c2ccncc2)c(C(F)(F)F)c1)C1COc2ccccc2O1", "note": "(centres undefined)", "inhibition": "53.1% (active)"}, {"compound": "COc1cccc(CN2CCN3C(=O)[C@H]4CCCN4C(=O)[C@H]3C2)c1", "inhibition": "-17.2%"}, {"compound": "Clc1ccc(OCCOCCn2ccnc2)c(Br)c1", "inhibition": "46.3%"}, {"compound": "c1ccc(-c2nnc3sc(-c4ccc5c(c4)OCCO5)nn23)cc1", "inhibition": "-0.82%"}, {"compound": "CCOC(=O)c1ccc(N2CCN(c3ccc(F)cc3)CC2)c(NC(=O)Nc2ccc(OC)cc2OC)c1", "inhibition": "-1.5%"}, {"compound": "Cc1ccc(NC(=O)CSCC(=O)Nc2ccccc2F)cc1C", "inhibition": "4.24%"}, {"compound": "CC(Oc1cccc(Cl)c1)C(=O)Nc1ccccc1C(=O)N1CCN(Cc2ccccc2)CC1", "note": "(centres undefined)", "inhibition": "4.29%"}, {"compound": "COc1ccc(-c2nc3n(c2NC(C)(C)C)CCNC3)cc1", "inhibition": "0.05%"}, {"compound": "O=C(c1ccc(NC(=S)NCc2ccc(F)cc2)cc1)N1CCCC1", "inhibition": "22.4%"}, {"compound": "COc1ccc(Cn2nnc(C(=O)Nc3cccc(Cl)c3)c2N)cc1", "inhibition": "61.4% (active)"}, {"compound": "Cc1nc(NCCCN2CCOCC2)cc(-c2ccccn2)n1", "inhibition": "12.2%"}, {"compound": "CCCN1CCc2nc(NC(=O)COc3ccc(Cl)cc3Cl)sc2C1", "inhibition": "4.61%"}, {"compound": "C=CCn1c(C)c(/C=c2/sc3n(c2=O)C(c2ccc(OC)c(Br)c2)C(C(=O)OCC)=C(C)N=3)c2ccccc21", "note": "(centres undefined)", "inhibition": "-0.97%"}, {"compound": "COCCN(C(=O)CN1C(=O)c2ccccc2C1=O)C1(C(=O)Nc2ccccc2)CCCC1", "inhibition": "11.4%"}, {"compound": "COc1cc(CN2CCN(CCO)CC2)c([N+](=O)[O-])cc1OC", "inhibition": "13.5%"}, {"compound": "CCN(C(=O)Cc1nc(N)n[nH]1)C1(C(=O)Nc2ccccc2)CCCCC1", "inhibition": "68.5% (active)"}, {"compound": "CCCS(=O)(=O)N1CCN(Cc2cccc(Cl)c2)CC1", "inhibition": "54.8% (active)"}, {"compound": "COc1cccc(/C=N/Nc2nc(=O)[nH]nc2C)c1OC", "inhibition": "35%"}, {"compound": "Cc1ccc(OCCCCNC(C)(C)C)cc1C", "inhibition": "1.35%"}, {"compound": "O=C(NCCOc1ccccc1)c1cc(-c2ccccc2)nc2c(Cl)cccc12", "inhibition": "-8.8%"}, {"compound": "CCCNC(=O)Cc1ccc(-n2c(=O)c3ccccc3n(CC(=O)NC3CCCCC3)c2=O)cc1", "inhibition": "-13.8%"}, {"compound": "COc1cccc(OC)c1C(=O)Nc1ccc(Cl)cn1", "inhibition": "-14.5%"}, {"compound": "CCCS(=O)(=O)N1CCN(c2ccc(C)nn2)CC1", "inhibition": "1.44%"}, {"compound": "COc1ccc2c(c1)CC(C(=O)Nc1ccc(-c3cn[nH]c3)cc1OCc1ccccc1)CO2", "note": "(centres undefined)", "inhibition": "62.3% (active)"}, {"compound": "Oc1c(C(Nc2ccccn2)c2ccc(OC(F)F)cc2)ccc2cccnc12", "note": "(centres undefined)", "inhibition": "12.2%"}, {"compound": "O=C(CN1CCN(C(=O)c2cccs2)CC1)c1cccs1", "inhibition": "-1.86%"}, {"compound": "CC(C)C(Nc1nc(N2CCC[C@H]2C(=O)O)ccc1[N+](=O)[O-])C(=O)O", "note": "(some centres undefined)", "inhibition": "4.19%"}, {"compound": "COc1cc2nc(CN3CCN(c4ccccc4OC)CC3)[nH]c(=O)c2cc1OC", "inhibition": "4.45%"}, {"compound": "Cc1ccc(C)c(NC(=S)N(Cc2ccccc2C)CC2CCC(C(=O)O)CC2)c1", "note": "(centres undefined)", "inhibition": "13.3%"}, {"compound": "C=CCOc1ccc(/C=C2\\SC(=S)NC2=O)cc1", "inhibition": "12.6%"}, {"compound": "Cc1cccnc1NC(=O)CSc1nnc(COc2ccc(C(C)C)cc2)n1C", "inhibition": "53.7% (active)"}, {"compound": "CCc1ccccc1NC(=O)c1cc2nc(-c3cccs3)cc(C(F)(F)F)n2n1", "inhibition": "23.3%"}, {"compound": "O=C(CSc1nn2c(=O)c3ccccc3nc2s1)c1ccccc1", "inhibition": "8.41%"}, {"compound": "Cc1c(C(=O)Nc2ccc(F)cc2)sc2ncnc(N3CCc4ccccc4C3)c12", "inhibition": "-2.5%"}, {"compound": "COc1ccc(/C=C2/C(=O)NC(=O)N(c3ccccc3C)C2=O)cc1OC", "inhibition": "1.35%"}, {"compound": "COc1cccc(OC)c1C(=O)N1CCN(Cc2cccnc2)CC1", "inhibition": "79.5% (active)"}, {"compound": "CCCC(=O)N=c1sc2cc(S(C)(=O)=O)ccc2n1C", "inhibition": "19%"}, {"compound": "CS(=O)(=O)Nc1ccc(C(=O)Nc2ccc(Br)c(Cl)c2)cc1", "inhibition": "11.7%"}, {"compound": "CC(C)(C)NCCOCCOc1ccc(Cl)c(Cl)c1", "inhibition": "73.1% (active)"}, {"compound": "CCOc1ccc(CN2CCN(Cc3ccc(OC)c(OCC)c3)CC2)cc1", "inhibition": "9.84%"}, {"compound": "Oc1c(C(Nc2ccccn2)c2cccnc2)ccc2cccnc12", "note": "(centres undefined)", "inhibition": "58.1% (active)"}, {"compound": "O=C1CCc2ccc(OCc3ccccc3F)cc21", "inhibition": "12.2%"}, {"compound": "COCCCN(C(=O)c1cc2ccccc2o1)C1(C(=O)Nc2ccccc2)CCCC1", "inhibition": "6.26%"}, {"compound": "Cc1cc(OCC(O)CN2CCCC2)ccc1Cl", "note": "(centres undefined)", "inhibition": "8.73%"}, {"compound": "CCN1C(=O)/C(=C/c2ccc(-c3ccc(Br)cc3)o2)N(CC)C1=S", "inhibition": "-10.4%"}, {"compound": "CN(C)/C=C/C=C/C=C1\\CCC\\C(=C/C=C/C=C/N(C)C)C1=O", "inhibition": "98.9% (active)"}, {"compound": "O=c1c2sc(=S)n(CCc3ccccc3)c2[nH]c(=S)n1Cc1ccco1", "inhibition": "-11.5%"}, {"compound": "COc1ccc(N(C(=O)Cc2nc(N)n[nH]2)C2(C(=O)Nc3ccccc3)CCCCC2)cc1", "inhibition": "-1.47%"}, {"compound": "O=C(Nc1cccc(O)c1)c1ccc2c(c1)C(=O)N(Cc1cccnc1)C2=O", "inhibition": "-1.4%"}, {"compound": "COc1ccc(/C=N/N2CCN(C)CC2)cc1OCc1ccccc1", "inhibition": "21.7%"}, {"compound": "Cc1ccc(C(C)(C)C)c(OCCCNCCO)c1", "inhibition": "18.8%"}, {"compound": "CC(C)n1cnc2c(NCc3ccccc3)nc(Nc3ccncn3)nc21", "inhibition": "10%"}, {"compound": "CCCCCNC(=O)COc1ccccc1C#N", "inhibition": "-3.44%"}, {"compound": "O=C(CCCn1c(SCC(=O)c2ccc(Cl)c(Cl)c2)nc2ccsc2c1=O)NCCc1ccccc1", "inhibition": "2.74%"}, {"compound": "C/C(N)=C(/C#N)C(=O)COC(=O)c1c2c(nc3ccccc13)/C(=C/c1ccco1)CC2", "inhibition": "81.7% (active)"}, {"compound": "CCOc1cc2c(cc1/C=C1/NC(=O)N(CC(=O)Nc3ccccc3C)C1=O)OCO2", "inhibition": "12.6%"}, {"compound": "O=S(=O)(c1ccc(Br)c2ccccc12)N1CCN(Cc2ccccc2)CC1", "inhibition": "7.47%"}, {"compound": "COC(=O)c1c(OC2CCCC2)cc(=O)n2c1CCN(Cc1cccnc1)CC2", "inhibition": "2.84%"}, {"compound": "COc1ccc(-c2nnn(CC(=O)NCc3ccc(C)cc3)n2)cc1OC", "inhibition": "16.6%"}, {"compound": "Cc1ccc(C23CC4CC(CC(C(=O)NCC(=O)NN)(C4)C2)C3)cc1", "inhibition": "-4.06%"}, {"compound": "O=C(CCC(=O)OCc1ccc(Cl)cc1)Nc1ccc([N+](=O)[O-])cc1", "inhibition": "59.3% (active)"}, {"compound": "COc1ccc(OCCSc2nnc3nc(C)cc(C)n23)cc1", "inhibition": "7.82%"}, {"compound": "COc1ccc(CN2CCN(Cc3cccc(Br)c3)CC2)c(OC)c1", "inhibition": "72.2% (active)"}, {"compound": "COCCN1Cc2cccc(C(=O)Nc3cccc(F)c3)c2C1=O", "inhibition": "-5.68%"}, {"compound": "C/C(N)=C(/C#N)C(=O)CSc1cccc[n+]1[O-]", "inhibition": "-1.32%"}, {"compound": "NS(=O)(=O)c1ccc(O)c2ccccc12", "inhibition": "13.7%"}, {"compound": "C[C@H](O)[C@H]1NC(=O)[C@H]2CN(C(=O)c3ccccc3)CCN2C1=O", "inhibition": "-12.5%"}, {"compound": "CCOc1ccccc1N1CCN(CC2CC3C=CC2C3)CC1", "note": "(centres undefined)", "inhibition": "4.32%"}, {"compound": "COc1ccc(/C(O)=C/c2nc3cc(C)ccc3oc2=O)cc1OC", "inhibition": "3.89%"}, {"compound": "COc1ccc(C2C(C(C)=O)=C(C)N=c3s/c(=C\\c4cc(C)n(-c5ccc(Cl)cc5)c4C)c(=O)n32)c(OC)c1", "note": "(centres undefined)", "inhibition": "0.25%"}, {"compound": "CC(C)NC(=O)NC(=O)COC(=O)c1ccc(Cl)c(S(N)(=O)=O)c1", "inhibition": "0.26%"}, {"compound": "COc1cccc(Nc2nnc(Cc3ccc(Cl)cc3)c(=O)[nH]2)c1", "inhibition": "10.6%"}, {"compound": "Cc1cc(C)c(NS(=O)(=O)c2ccc3c(c2)n(C)c(=O)c(=O)n3C)c(C)c1", "inhibition": "4.25%"}, {"compound": "O=[N+]([O-])c1ccccc1CN1CCN(Cc2cccnc2)CC1", "inhibition": "61.9% (active)"}, {"compound": "COc1c(S(=O)(=O)N2CCN(Cc3ccccc3)CC2)ccc(Cl)c1Cl", "inhibition": "-5.29%"}, {"compound": "COc1ccc(N2CCN(Cc3ccc(Br)s3)CC2)cc1", "inhibition": "71.6% (active)"}]}]}
